Test results taken from PubChem BioAssay (Tox21).
Records with an inconclusive call do not appear. Active and inactive are the calls of the source. The call rests on the fitted dose curve; in most records, active means well fitted curve in the direction sought with a large enough effect in the repeat runs; inconclusive means weak or mixed curves; inactive means no such curve, though single readings can be large; an effect the other way counts as inactive or inconclusive.

Tests used:
[1] = A CellTox Green Cytotoxicity Assay to monitor cytotoxicity in HepG2 cells - 8 hour (AID 1224890); further: nearly all actives have a fitted effect of over 45% in size
Method in brief: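 First, HepG2 cells (600/well) mixed with reagent were plated; second, after 5 h at 37 C they received compounds via pintool; third, fluorescence was measured at 0 h through 40 h at 8 h intervals.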

[2] = qHTS assay to identify small molecule antagonists of the estrogen receptor alpha (ER-alpha) signaling pathway using the BG1 cell line in the presence of 0.1 nM 17-beta-estradiol - cell viability counter screen (AID 1259241); further: nearly all actives have a fitted effect of over 40% in size
Method in brief: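 Cytotoxicity counter-screen: live-cell protease activity measured by fluorescence (30 min reagent step) in the same wells. Cells were VM7Luc4E2 with endogenous ER-alpha and ERE-driven luciferase, treated 22 hr at 37C alongside 0.1 nM 17beta-estradiol final.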

[3] = qHTS assay to identify small molecule antagonists of the androgen receptor (AR) signaling pathway using the MDA cell line in the presence of 0.5 nM R1881 - cell viability counter screen (AID 1259242); further: nearly all actives have a fitted effect of over 45% in size
Method in brief: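 qHTS format. MDA-kb2 (MMTV-luc, AR/GR responsive) + cpd + 0.5 nM R1881 final, 16 hr 37C/0% CO2 → CellTiter-Fluor 30 min → fluorescence intensity.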

[4] = biological target: Estrogen receptor (Homo sapiens) (UniProt P03372); assay: qHTS assay to identify small molecule antagonists of the estrogen receptor alpha (ER-alpha) signaling pathway using the BG1 cell line in the presence of 0.1 nM 17-beta-estradiol (AID 1259244); further: nearly all actives have a fitted effect of over 50% in size
Estrogen receptor (Homo sapiens), sequence (P03372 whole entry, looked up): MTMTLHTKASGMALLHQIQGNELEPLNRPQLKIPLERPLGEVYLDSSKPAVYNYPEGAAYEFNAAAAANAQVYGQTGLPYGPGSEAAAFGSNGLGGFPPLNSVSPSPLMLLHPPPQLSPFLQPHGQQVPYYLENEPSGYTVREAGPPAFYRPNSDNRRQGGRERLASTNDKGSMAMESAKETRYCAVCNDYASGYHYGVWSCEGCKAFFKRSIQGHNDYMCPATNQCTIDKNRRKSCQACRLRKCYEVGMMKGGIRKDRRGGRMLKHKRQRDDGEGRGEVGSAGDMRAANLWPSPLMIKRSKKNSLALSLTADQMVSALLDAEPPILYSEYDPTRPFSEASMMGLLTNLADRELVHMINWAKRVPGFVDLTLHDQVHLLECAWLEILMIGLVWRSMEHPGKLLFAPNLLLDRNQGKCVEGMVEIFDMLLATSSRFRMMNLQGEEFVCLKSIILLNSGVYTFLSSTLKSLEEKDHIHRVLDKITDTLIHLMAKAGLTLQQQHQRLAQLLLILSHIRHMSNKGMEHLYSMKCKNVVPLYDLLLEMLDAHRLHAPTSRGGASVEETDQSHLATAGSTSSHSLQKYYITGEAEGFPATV
Method in brief: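 Reporter is a stably transfected luciferase under four estrogen responsive elements in VM7Luc4E2 cells expressing native full-length ER-alpha; inhibition of 0.1 nM (final) 17beta-estradiol-driven signal over 22 h is read by luminescence.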

[5] = qHTS assay to identify small molecule HDAC inhibitors (AID 1259364);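 further: wild-type HCT-116 cells with endogenous class I/II HDAC activity; top concentration of the series differs between compounds; nearly all actives have a fitted effect of over 45% in size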
Method in brief: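 Quantitative high-throughput format: overnight-seeded HCT-116 cells got compounds for 2 hr at 37C; HDAC-Glo I/II reagent added, 30 min RT, luminescence measured.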

[6] = qHTS assay to identify small molecule HDAC inhibitors - cell viability counter screen (AID 1259365); further: series mostly up to about 92 µM; nearly all actives have a fitted effect of over 50% in size
Method in brief: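 CellTiter-Glo luminescence (30 min, room temperature) reported viability after a 2 h compound exposure at 37 C. Cells: wild-type HCT-116, 1,500 per well, seeded the night before.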

[7] = qHTS assay to identify small molecule agonists of the sonic hedgehog signaling (Shh) pathway - cell viability counter screen (AID 1259366); further: nearly all actives have a fitted effect of over 50% in size
Method in brief: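 Cytotoxicity counter screen: CellTiter-Fluor reagent added after 23 h compound exposure, then 1 h at 37C and fluorescence read. Cells were 3T3 Gli1-Luc, seeded 2,000 per well and dosed 4 h post-plating.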

[8] = qHTS assay to identify small molecule antagonists of the sonic hedgehog signaling (Shh) pathway - cell viability counter screen (AID 1259367); further: nearly all actives have a fitted effect of over 55% in size
Method in brief: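 Cytotoxicity was assessed in parallel with Shh reporter activity by measuring live-cell protease fluorescence (CellTiter-Fluor) in NIH/3T3 cells stably carrying Gli1-Luc, treated with compound under conditioned medium stimulation for 23 hr plus 1 hr reagent incubation.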

Measured: Potency

CNC(=O)c1c(I)c(NC(=O)CCCCC(=O)Nc2c(I)c(C(=O)O)c(I)c(C(=O)NC)c2I)c(I)c(C(=O)O)c1I
inactive: all assays above

C=C(C)C(=O)OCCC(C)OC(=O)C(=C)C (configuration not stated)
not listed: [7]
inactive: all other assays above

CCCc1ccc(N)cc1
inactive: all assays above

CC(C)(C)CC(C)(C)N
inactive: all assays above

O=C(O)c1cccc(C(=O)O)n1
inactive: all assays above

O=C(O)C(O)[C@H](O)[C@@H](O)[C@H](O)[C@H](O)CO (some centres not stated)
not listed: [7]
inactive: all other assays above

NCCN1CCNC1=O
not listed: [8]
inactive: all other assays above

CCCCCCC(=O)OCC
not listed: [7]
inactive: all other assays above

C=C(C)C(=O)NCCC[N+](C)(C)C
inactive: all assays above

CC(C)(O)c1ccccc1
inactive: all assays above

CC(=O)OC(C)(C)C
inactive: all assays above

CC(C)COC(=O)c1ccccc1O
inactive: all assays above

CCOC(=O)Cn1c(=O)sc2cccc(Cl)c21
inactive: all assays above

O=[N+]([O-])c1ccc(Oc2ccc([N+](=O)[O-])cc2)cc1
inactive: all assays above

Cc1ccc(Nc2ccc(O)c3c2C(=O)c2ccccc2C3=O)cc1
not listed: [7]
inactive: all other assays above

C=C(C)[C@@H]1CCC2=CC(=O)C[C@@H](C)[C@]2(C)C1
inactive: all assays above

C=C(C)C1CC=C(C)C(O)C1 (configuration not stated)
inactive: all assays above

CCCCCCC(CCCCCCCCCCC(=O)OCC(COC(C)=O)OC(C)=O)OC(C)=O (configuration not stated)
inactive: all assays above

Cc1c(F)cc2c(=O)c(C(=O)O)cn3c2c1CCC3C (configuration not stated)
inactive: all assays above

O=C(CCOCCOCCOCCOCCC(=O)Nc1c(I)cc(I)c(C(=O)O)c1I)Nc1c(I)cc(I)c(C(=O)O)c1I
inactive: all assays above

COCCOC(=O)CC#N
inactive: all assays above

OCC(CO)(CO)COCC(CO)(CO)CO
inactive: all assays above

CC1=CCC2C(C1)C2(C)C (configuration not stated)
inactive: all assays above

CC(=O)c1ccc(C)cc1
not listed: [7]
inactive: all other assays above

COC(=O)CCCC(=O)O
inactive: all assays above

CCCCOCC(C)OCC(C)O (configuration not stated)
inactive: all assays above
